Screen size: about 5,500 compounds; about 2,000 (36%) were called active. Roughly 18% stayed inconclusive and do not appear here. No stated cut-off is given here; in the data, active means normalized growth mostly below about 0.91 (no sharp cut-off); inconclusive means no clear call, values can overlap the other calls; inactive means mostly above about 0.92. The list shows a part of the results.
Assay: chemical genetic growth profiling, strain panel (AID 1159580);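 further: tested at 20 µM; growth read once vehicle control cultures reached saturation at 30 °C; 1 = growth at the plate median or of vehicle wells; lower values mean less growth of the strain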
Settings: S. cerevisiae deletion strains, growth OD

Measured: normalized growth

CN1CCC(=C2c3ccccc3C=Cc3ccccc32)CC1
inactive: locus YAL013W, strain DEP1, active compounds read low 0.966 | locus YAL040C, strain CLN3, active compounds read low 0.99 | locus YCL061C, strain MRC1 (second series), active compounds read low 0.99 | locus YDR150W, strain NUM1, active compounds read low 1 | locus YDR363W, strain ESC2, active compounds read low 1 | locus YER002W, strain NOP16, active compounds read low 0.995 | locus YGR078C, strain PAC10, active compounds read low 1 | locus YGR229C, strain SMI1, active compounds read low 0.959 | locus YHR030C, strain SLT2, active compounds read low 0.965 | locus YHR079C, strain IRE1, active compounds read low 0.967 | locus YJL095W, strain BCK1, active compounds read low 0.968 | locus YJR066W, strain TOR1, active compounds read low 0.942 | locus YLR113W, strain HOG1, active compounds read low 0.942 | locus YMR307W, strain GAS1, active compounds read low 1.01 | locus YNL175C, strain NOP13, active compounds read low 0.986 | locus YNL183C, strain NPR1, active compounds read low 0.914 | locus YNL197C, strain WHI3, active compounds read low 1.01 | locus YNL224C, strain SQS1, active compounds read low 0.995 | locus YNL322C, strain KRE1, active compounds read low 0.993 | locus YOR083W, strain WHI5 (second series), active compounds read low 1.01 | locus YOR231W, strain MKK1, active compounds read low 0.965 | locus YPL055C, strain LGE1, active compounds read low 0.973 | locus YPL256C, strain CLN2, active compounds read low 0.932

— PubChem BioAssay AID1159580 (chemical genetic matrix, 2015)
